Growth data for twelve compounds are collected here from PubChem BioAssay (NCI).

Experiment in all cases: NCI-60 one-dose screen, 48 h (100 = growth as untreated, 0 = no growth, -100 = all killed)
Assay [1] has as its system DU-145 prostate. Conditions: 10 µM unless noted.
In assay [2] the test system is MALME-3M melanoma. Particulars: 10 µM unless noted.
The test system of assay [3] is MDA-MB-231 breast. Particulars: 10 µM unless noted.
Assay [4] relates to RXF 393 renal. Particulars: 10 µM unless noted.
The subject of assay [5] is SF-268 CNS. Particulars: 10 µM unless noted.
In assay [6] the test system is SF-295 CNS. Conditions: 10 µM unless noted.
In assay [7] the test system is SF-539 CNS. Conditions: 10 µM unless noted.
Assay [8] deals with UACC-257 melanoma. Particulars: 10 µM unless noted.
For assay [9], the system named is M14 melanoma. Particulars: 10 µM unless noted.
Assay [10] concerns HCT-15 colon. Conditions: 10 µM unless noted.
The subject of assay [11] is HT29 colon. Conditions: 10 µM unless noted.
Assay [12] deals with SNB-75 CNS. Particulars: 10 µM unless noted.
For assay [13], the system named is SNB-19 CNS. Conditions: 10 µM unless noted.
In assay [14] the test system is U251 CNS. Conditions: 10 µM unless noted.
The subject of assay [15] is PC-3 prostate. Conditions: 10 µM unless noted.
The subject of assay [16] is UACC-62 melanoma. Conditions: 10 µM unless noted.
Assay [17] has as its system LOX IMVI melanoma. Particulars: 10 µM.
Assay [18] deals with SK-MEL-28 melanoma. Conditions: 10 µM unless noted.

The panel holds about 83,000 compounds, 20% with a hit somewhere; the sample as a whole holds those more often.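 For each line, cells grew in 96-well plates with the test compound present at a single concentration for 48 hours.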 Unmarked numbers belong to inactive results. Active and inactive are the calls of the source. How the source made its calls: active means growth percent below 10; inactive means the rest.

For the compound `CN1CCN(c2ccc(C(=O)/C=C/c3ccc(Br)cc3)cc2)CC1`, the growth in [1] is 32.9%; in [2], 74.4%; in assay [3], 16.7%; in assay [4] it was 31.5%; in [5], 62.2%; in [6] it was 35.2%. In addition, the growth in assay [7] is -34.9% (active); in assay [8], 25.4%; in [9], -36.3% (active); in assay [10] it was 8.41% (active); in assay [11], 6.76% (active); in [12], 28.3%. Besides, the growth in assay [13] was 31.4%; in [14] it was -75.7% (active); in [15], 34.4%; in assay [16], -9.44% (active); in assay [17], -13.4% (active); in assay [18], 37.7%.
For `CN1CCN(c2ccc(C(=O)/C=C/c3cc(C(F)(F)F)cc(C(F)(F)F)c3)cc2)CC1`, the growth was -73.9% (active) in assay [1]; -86.5% (active) in assay [2]; -89.9% (active) in [3]; -86.7% (active) in assay [4]; -51% (active) in assay [5]; -86.4% (active) in [6]. The growth was -97% (active) in assay [7]; -88.9% (active) in [8]; -97.4% (active) in assay [9]; -84.2% (active) in [10]; -3.47% (active) in assay [11]; -82.3% (active) in assay [12]. Also, the growth in assay [13] was -85% (active); in assay [14], -94.9% (active); in [15] it was -26.4% (active); in assay [16] it was -85.4% (active); in assay [17], -89.7% (active); in assay [18], -96.8% (active).
`C[C@H]1CN(C(=O)c2ccc3c(NNC(=O)c4ccncn4)nc4cc(F)c(F)cc4n23)CCN1`: the growth is 41.3% in assay [1]; 33.6% in assay [2]; 45.7% in [3]; 52.9% in assay [4]; 27.4% in assay [5]; 12.4% in assay [6]. In addition, the growth in assay [7] is 8.55% (active); in assay [8], 22.3%; in assay [9], -24.8% (active); in assay [10], 28.4%; in [11], 36.6%; in assay [12], 65.3%. Moreover, the growth is 30.1% in assay [13]; 15.5% in assay [14]; 38.7% in [15]; 6.69% (active) in assay [16]; 12.4% in [17]; 31.1% in assay [18].
As for `COc1ccc(C(=O)Nc2n[nH]c(Nc3ccccc3)c2C#N)cc1`, the growth was 119% in assay [1]; 97.8% in [2]; 103% in [3]; 118% in [4]; 97.3% in assay [5]; 92.8% in [6]. In addition, the growth in assay [7] is 98.3%; in assay [8] it was 137%; in assay [9] it was 109%; in assay [10] it was 102%; in assay [11] it was 112%; in assay [12], 112%. Further, the growth was 99.5% in assay [13]; 111% in assay [14]; 111% in assay [15]; 98.3% in [17]; 103% in [18].
For `Nc1n[nH]c2cccc(C#Cc3cccc(NC(=O)c4cccc(Cl)c4)c3)c12`, the growth in assay [1] is 55.8%; in [2], 46.4%; in assay [3] it was 9.79% (active); in assay [4], -14.7% (active); in [5], 41.1%; in assay [6] it was 15.3%. The growth in assay [7] was 8.74% (active); in [8] it was 48.5%; in [9], 15.9%; in assay [10], 20%; in assay [11], 37.8%; in assay [12], 35.7%. In addition, the growth was 46.1% in assay [14], 20.5% in [15], 32.4% in assay [16] and 42.5% in assay [18].
For the compound `Cc1ccc(-c2nnc3ccc(N/N=C/c4ccccc4)nn23)cc1`, the growth in assay [1] was 75.9%; in assay [2], 95.6%; in assay [3], 80.1%; in assay [4], 94.3%; in [5], 57.8%; in assay [6], 52.3%. In addition, the growth in assay [7] is 80.8%; in assay [8], 103%; in assay [9], 67.3%; in [10], 69.2%; in assay [11] it was 118%; in assay [12] it was -17% (active). For the same compound, the growth is 75.1% in assay [14]; 89.3% in [15]; 98.4% in assay [16]; 47.5% in [17]; 95.7% in [18].
As for `O=C1N/C(=N\c2nccs2)S/C1=C\C=C/c1ccccc1`, the growth in assay [1] was 49.1%; in assay [2], 42.6%; in assay [3], 51.6%; in [4], 88.6%; in assay [5], 39.2%; in assay [6], 21.9%. Besides, the growth was 13% in assay [7]; 8.23% (active) in assay [8]; -21% (active) in assay [9]; 28.1% in assay [10]; 25.5% in assay [11]; 83.5% in assay [12]. The growth in assay [13] was 26.6%; in assay [14], 8.95% (active); in assay [15] it was 46.6%; in assay [16], -24% (active); in assay [17] it was 28.3%; in assay [18], 18%.
As to `Cc1cc(C)n(-c2ccc3nnc(-c4ccccc4)n3n2)n1`, the growth is 92.2% in [1]; 108% in assay [2]; 117% in [3]; 90.6% in assay [4]; 89.6% in assay [5]; 103% in [6]. For the same compound, the growth is 102% in [7]; 135% in assay [8]; 129% in assay [9]; 86.4% in [10]; 115% in [11]; 94.4% in assay [12]. The growth in [13] was 98.3%; in assay [14], 102%; in [15], 104%; in assay [16], 99.9%; in [17] it was 77.3%; in assay [18], 122%.
As to `COc1cccc(/C=C/C(=O)c2ccc(OC)c(S(N)(=O)=O)c2)c1`, the growth in assay [1] is 31.8%; in assay [2], 71.2%; in assay [3], 49.4%; in [4], 41.7%; in assay [5] it was 39.5%; in assay [6], 34.6%. For the same compound, the growth in assay [7] is -11.6% (active); in assay [8], 65.8%; in assay [10] it was -7.46% (active); in [11], 4.06% (active); in [12] it was 20.6%; in [13], 27%. Further, the growth in assay [14] is -31.2% (active); in assay [15], 48%; in [16], 52.6%; in assay [17] it was -69.9% (active); in [18], 60.8%.
Consider `O=C(Nc1ccc(C(F)(F)F)cc1)Nc1ccc2oc(=O)ccc2c1`, for which the growth in assay [1] is 27.9%; in assay [2], -1.86% (active); in [3] it was 14.6%; in assay [4], 56.5%; in [5] it was 50.9%; in assay [6], -7.66% (active). Moreover, the growth was 32.2% in assay [7]; 0.986% (active) in assay [8]; 10.1% in [10]; 9.84% (active) in assay [11]; 44.1% in assay [12]; -0.283% (active) in [14]. Further, the growth in assay [15] was 13.6%; in [16] it was 28%; in assay [17] it was -83.8% (active); in assay [18], 37.6%.
As for `COc1ccc(-c2nnc3ccc(N/N=C/c4ccc(C)cc4)nn23)cc1`, the growth was 39.1% in [1]; 91.3% in assay [2]; 65.4% in assay [3]; 62.2% in [4]; 59.1% in assay [5]; 56.9% in assay [6]. Besides, the growth is 61.3% in assay [7]; 106% in [8]; 83.5% in assay [9]; 50% in assay [10]; 82.6% in assay [11]; -38.6% (active) in assay [12]. The growth in assay [13] is 92.6%; in assay [14] it was 44.9%; in assay [15] it was 72.2%; in [16] it was 88.9%; in assay [17], 23.7%; in [18], 93.6%.
For `COc1ccc(NC(=O)Cn2c(/C=C/c3cccc([N+](=O)[O-])c3)nc3ccccc3c2=O)cc1`, the growth is 93.9% in assay [1]; 77% in assay [2]; 15.8% in [3]; -6.3% (active) in [4]; 71.6% in [5]; 79.2% in assay [6]. In addition, the growth in [7] was 7.2% (active); in [8], 98.8%; in [9] it was 76.7%; in [10], 78.2%; in assay [11], 88%; in assay [12], 1.99% (active). Further, the growth in assay [13] is 72.9%; in [14] it was 36.1%; in [15], 94%; in assay [16], 51.5%; in [17], 50.8%; in assay [18], 93.7%.
